Bioassay records deposited in PubChem by NMMLSC.
LAP4-GFP MLPCN: alters LAP4-GFP fluorescence in TOR pathway yeast screen; S. cerevisiae LAP4-GFP multiplex, flow cytometry GFP, 3 h; median GFP as percent of DMSO wells; GFP response vs DMSO, % at 10 µM; 0.34% of 320,000 active;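 active = GFP response vs DMSO above a set limit, about the screen mean plus 3 SD, cut at about 150% in these data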
CIT2 TOR yeast: modulators of TOR pathway CIT2-GFP in S. cerevisiae; S. cerevisiae CIT2-GFP strain, flow cytometry, 3 h; 100 means same as DMSO wells; GFP response vs DMSO, % at 10 µM; 0.065% of 320,000 active; AID 2029;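 active = GFP response relative to DMSO above a set limit, near the screen mean plus 3 SD, cut at about 150% in these data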;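 note: ratio of well median GFP fluorescence to mean of DMSO wells on the plate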
MEP2-GFP yeast: modulators of TOR pathway MEP2-GFP in S. cerevisiae | S. cerevisiae MEP2-GFP strain, flow cytometry GFP, 3 h; 100% = DMSO control level | GFP response vs DMSO, % at 10 µM | 0.51% of 330,000 active | AID 2016;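 active = GFP response versus DMSO above a set limit, roughly screen mean plus 3 SD, cut at about 180% in these data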;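 note: median GFP fluorescence of the barcode-gated MEP2-GFP cells per well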
Efflux pump mplx: blocks antifungal efflux pumps in multiplex yeast assay; inhibition, % at 10 µM; S. cerevisiae Candida pump triplex, Nile Red efflux; 0.44% of 330,000 active;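 active = plate passing quality check with inhibition over a set limit, or well fluorescence over plate mean plus 4 SD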;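 note: Nile Red retained in pooled yeast measured as flow cytometry median fluorescence; 0% = buffer negative control and 100% = Enniatin B positive control; higher means more Nile Red kept so more efflux inhibition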
AGP1 TOR yeast: alters AGP1-GFP fluorescence in TOR pathway yeast screen; GFP response vs DMSO, % at 10 µM; 0.02% of 320,000 active; S. cerevisiae AGP1-GFP multiplex flow cytometry, 3 h; GFP as percent of DMSO wells;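 active = GFP response relative to DMSO above a set limit, near screen average plus 3 SD, cut at about 150% in these data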;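 note: median GFP channel fluorescence of the gated AGP1 strain per well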
RPL19A-GFP yeast: alters RPL19A-GFP fluorescence in TOR pathway yeast screen | S. cerevisiae RPL19A-GFP strain, flow cytometry, 3 h; active compounds read low | percent response vs DMSO, % at 10 µM | 0.3% of 330,000 active;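 active = percent response vs DMSO below 50%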;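 note: median channel GFP fluorescence of the barcoded RPL19A-GFP strain; ratio of sample median GFP to plate DMSO average so 100% = DMSO; lower means less RPL19A-GFP as with rapamycin TOR inhibition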
Yeast cmpd fluor: counter-screen for efflux pump inhibitors: compound fluorescence; AID 588517; fluorescence ratio to DMSO, % at 10 µM; S. cerevisiae AD/pABC3, flow cytometry; 4% of 1,700 active; shares compounds with Efflux pump mplx;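 active = fluorescence ratio to DMSO above its plate's cutoff, the plate mean ratio plus 5 SD, cut at about 210% in these data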;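 note: unstained yeast with no Nile Red so the signal is compound autofluorescence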
Mdr1 pump inh: inhibitors of Candida albicans Mdr1 efflux pump | shares compounds with Efflux pump mplx | 1% of 1,700 active | AID 588518 | S. cerevisiae AD/CaMDR1, Nile Red efflux, flow cytometry | inhibition, % at 10 µM; in the data active = inhibition above about 26%;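 note: 0% = DMSO vehicle and 100% = reference inhibitor; higher means more Nile Red retained so more efflux inhibition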
Cdr2 pump inh: inhibitors of Candida albicans Cdr2 efflux pump. 4% of 1,700 active. S. cerevisiae AD/CaCDR2, Nile Red retention, flow cytometry. Nile Red retention ratio vs DMSO, % at 10 µM. shares compounds with Efflux pump mplx. AID 588520; in the data active = Nile Red retention ratio vs DMSO above about 190%;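 note: higher ratio means more blocking of Cdr2 efflux of the dye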
CaCdr1 efflux inh: Candida Cdr1 efflux pump inhibition; shares compounds with Efflux pump mplx; S. cerevisiae AD/CaCDR1, Nile Red efflux, flow cytometry; inhibition, % at 10 µM; 1% of 1,700 active; AID 588522;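 active = inhibition above the screen-wide mean plus twice its standard deviation, cut at about 32% in these data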
* marks the source's active call; other numbers are inactive results; x = not tested or not shown. Compounds with a hit are over-represented: about 1.3% of the library has one in this group of screens.

SMILES	LAP4-GFP MLPCN	CIT2 TOR yeast	MEP2-GFP yeast	Efflux pump mplx	AGP1 TOR yeast	RPL19A-GFP yeast	Yeast cmpd fluor	Mdr1 pump inh	Cdr2 pump inh	CaCdr1 efflux inh
CCOc1ccc(CNC(=O)NS(=O)(=O)c2ccc(OC)cc2)cc1	95	93	106	5.9*	98	99	98	0	107	0
COc1ccc([C@H]2CC(=O)C=C(/C=C/c3ccc(C(F)(F)F)cc3)C2)cc1	113	98	117	0	103	96	x	x	x	x
CC1Cc2cc(S(=O)(=O)N3CCCCC3)ccc2N1C(=O)C1CCC1 (configuration not stated)	93	93	95	0	95	103	102	0	98	0
Cc1ccc(C2=NN(CC(=O)NCc3ccccn3)C(=O)CC2)cc1	90	108	97	7.6*	102	103	92	0	91	0
Cc1c(NC(=O)C(C)OC(=O)c2ncc(Cl)c(Cl)c2Cl)c(=O)n(-c2ccccc2)n1C (configuration not stated)	107	109	101	0	109	103	x	x	x	x
CC(C)(C)C1CCC(OC(=O)C[N+]2(C)CCCC2)CC1 (configuration not stated)	102	106	111	0.5*	121	101	100	0	260*	0
O=C(N/N=C/c1cccn1-c1ccc([N+](=O)[O-])cc1)C(O)c1ccccc1 (configuration not stated)	95	104	107	0	112	102	x	x	x	x
COc1ccccc1N1CCN(CC(=O)Nc2ccc(-n3cnnn3)cc2)CC1	97	92	102	0.9*	98	95	95	0	103	0
COc1cc(S(=O)(=O)N2CCCN(C)CC2)ccc1NC(C)=O	88	95	102	0	83	97	x	x	x	x
CCCCCC1C/C(=N\O)C=C(C)C1C(=O)OC (configuration not stated)	98	97	98	1.5*	100	96	99	0	103	0
O=C1CC(c2ccco2)Sc2ccccc2N1 (configuration not stated)	97	103	110	0	95	103	100	0	112	0
COc1ccc(-c2nc(CN3CCN(Cc4cccc(F)c4)CC3)c(C)o2)cc1	95	112	108	0	95	99	x	x	x	x
O=C(NCc1ccc(F)cc1)c1noc2c1CCCC2	116	96	110	0.9*	106	100	83	0	95	0
O=C(COC(=O)c1ccco1)Nc1ccc2c(c1)OCO2	93	97	99	0	92	94	x	x	x	x
O=C(Nc1nc(-c2ccccc2)cs1)C1COc2ccccc2O1 (configuration not stated)	91	91	95	0	92	90	x	x	x	x
CCNC(=O)CSc1nnc(-c2ccccc2)n1-c1ccc(OCC)cc1	99	102	103	0	99	102	x	x	x	x
Cc1ccsc1/C=N\NC(=O)c1n[nH]c2c1CCC2	94	98	91	11*	99	97	87	0	94	0
CN=c1scc(C)n1/N=C/c1cc(Br)c(O)c(OC)c1	114	97	93	0	89	94	x	x	x	x
CCC(C)NC(=O)C1CCC(CNS(=O)(=O)c2ccccc2)CC1 (configuration not stated)	83	97	97	0	93	102	x	x	x	x
Cc1ccccc1/C=C\c1nc2ccccc2c(=O)[nH]1	100	93	101	0	89	98	x	x	x	x
CC[n+]1c(/C=C/C=C/N(C(C)=O)c2ccccc2)sc2ccccc21	273*	395*	514*	1.3*	148	105	309*	2	125	1
O=C(Cn1c(=O)cnc2ccccc21)Nc1cccc(S(=O)(=O)N2CCCCC2)c1	108	96	106	0	104	100	x	x	x	x
Cc1ccc(-c2csc(/C(C#N)=C/Nc3ccccc3SC(F)(F)F)n2)c(C)c1	89	95	93	0.5*	92	100	163	3	116	1
CCn1ncc(/C=C/C(=O)c2ccccc2)c1C	103	100	101	11*	91	95	106	0	91	0
O=c1[nH]cc(S(=O)(=O)N2CCCc3ccccc32)c(=O)[nH]1	86	93	95	0	91	91	x	x	x	x
SMILES	LAP4-GFP MLPCN	CIT2 TOR yeast	MEP2-GFP yeast	Efflux pump mplx	AGP1 TOR yeast	RPL19A-GFP yeast	Yeast cmpd fluor	Mdr1 pump inh	Cdr2 pump inh	CaCdr1 efflux inh
COc1ccc(NC(=O)Cn2nnc(-c3ccccc3NC(=O)c3ccco3)n2)cc1	92	103	99	0	103	95	x	x	x	x
CC(=O)c1c(N2CCN(Cc3ccccc3)CC2)[nH]c(-c2ccccc2)nc1=S	115	104	103	0.5*	104	100	134	1	104	1
COc1cc(OC)c(-c2noc(C(=O)OC(C)(C)C)c2C(=O)OC(C)(C)C)c(OC)c1	89	98	101	1.2*	99	105	97	0	93	0
CCN(CC(=O)Nc1ccc(NC(C)=O)cc1)CC(=O)Nc1ccccc1C(=O)c1ccccc1	94	96	95	0.7*	92	97	114	0	112	0
Cn1c(Cc2ccccc2)nnc1SCC(=O)Nc1ccc(N2CCOCC2)cc1	86	93	99	1.3*	99	101	106	0	112	0
O=C(Nc1cc(F)cc(F)c1)c1ccc(NCCc2ccccc2)c([N+](=O)[O-])c1	93	105	100	13*	102	104	101	0	102	0
